# Screen size: about 66,000 compounds; about 960 (1.5%) showed an effect of 50% or more. Only a selection was taken, and strong results are over-represented in it overall.
# Test system: Trypanosoma brucei
# Experiment: Trypanosoma brucei 72 hour study
# Assay type: functional, organism-based
# Parameters: scale not given: in the data most compounds retested in dose-response had high values
compound,measurement,setting,value
O=C(C1CCOCC1)N1C[C@H]2CCC[C@@]2(COc2ccccn2)C1.O=C(O)C(F)(F)F,Percent Effect,"30 µM, 30.03 µM",15.32%
Cl.Cn1nc(C2CCCN(Cc3cc(F)cc(F)c3)C2)c2nccnc21 (stereo not given),Percent Effect,"30.3 µM, […]",30.77%
CCNC(=O)[C@@H]1C[C@H](N)CN1C1CCN(c2ccccc2OC)CC1,Percent Effect,"30.3 µM, […]",99.36%
CNC(=O)[C@@H]1C[C@@H](N)CN1C1CCN(Cc2ccccn2)CC1,Percent Effect,"30.3 µM, […]",-17.78%
CNC(=O)[C@@H]1C[C@@H](N)CN1C1CCN(c2ccccc2F)CC1,Percent Effect,"30.3 µM, […]",11.28%
O=C(NCCCn1nc2ccccn2c1=O)Nc1ccccc1,Percent Effect,"30.3 µM, […]",-36.69%
OC(COCc1ccco1)CSc1nnc2ccccn12 (stereo not given),Percent Effect,"30.3 µM, […]",-18.97%
Cc1ccc(-n2c(C)nnc2SCC(O)COCc2ccco2)cc1 (stereo not given),Percent Effect,"30.3 µM, […]",100%
OC(COCc1ccco1)CN1CCC(Cn2cccn2)CC1 (stereo not given),Percent Effect,"30 µM, 30.03 µM",-22.56%
N#Cc1ccc(OCC(O)CN2CCC(c3ccn[nH]3)CC2)cc1 (stereo not given),Percent Effect,10 µM,5.752%
OC(COc1ccccc1)CN1CCC(c2ccn[nH]2)CC1 (stereo not given),Percent Effect,"30 µM, 30.03 µM",-29.13%
OC(COc1ccc(F)cc1)CN1CCC(c2ccn[nH]2)CC1 (stereo not given),Percent Effect,10 µM,90.5%
CN1[C@H](Cn2cccn2)C[C@@H]2CN(Cc3cccs3)CC[C@@H]21.O=C(O)C(F)(F)F.O=C(O)C(F)(F)F.O=C(O)C(F)(F)F,Percent Effect,"30.3 µM, […]",-3.772%
CN(C)CCn1c([C@H]2CCCO2)cc2cccnc21,Percent Effect,"30.3 µM, […]",1.858%
O=C(O)C(F)(F)F.O=S(=O)(C1CC1)N1CC[C@]2(C[C@@H](Oc3ncccc3F)CO2)C1,Percent Effect,"30 µM, 30.03 µM",13.6%
Cc1cnc(N2CC[C@@H]3CN(CCC(C)C)S(=O)(=O)[C@@H]3CC2)nc1,Percent Effect,"30.3 µM, […]",13.68%
CC(C)CN1C[C@H]2CCN(c3ncccn3)CC[C@H]2S1(=O)=O.O=C(O)C(F)(F)F,Percent Effect,"30 µM, 30.03 µM",7.131%
CCc1cnc(N2CC[C@@H]3CN(CCC(C)C)S(=O)(=O)[C@@H]3CC2)nc1.O=C(O)C(F)(F)F,Percent Effect,"30.3 µM, […]",50.26%
COc1ccccc1OCCc1cc(C2CCNC2)n[nH]1.Cl.Cl (stereo not given),Percent Effect,"30.3 µM, […]",-27.23%
Cc1cnc(C(=O)N2CCC(COCc3ccccc3)C2)cn1 (stereo not given),Percent Effect,"30.3 µM, […]",-6.003%
CC(=O)N1CCN(C)CC(COCc2ccccc2)C1 (stereo not given),Percent Effect,"30.3 µM, […]",18.55%
CC(C)(C)C(=O)N1CCC(COCc2ccccc2)C1 (stereo not given),Percent Effect,"30.3 µM, […]",100.1%
Cc1nn(C)c2c(=O)n(CC(=O)NCc3ccccn3)ccc12,Percent Effect,"30 µM, 30.03 µM",-0.211%
CC(C)C(CCO)NC(=O)Nc1cc(F)ccc1-n1cccn1 (stereo not given),Percent Effect,"30.3 µM, […]",-14.63%
CC(C)C(O)CCNC(=O)Nc1cc(F)ccc1-n1cccn1 (stereo not given),Percent Effect,"30.3 µM, […]",88.94%
C[S+]([O-])CCNC(=O)Nc1cc(F)ccc1-n1cccn1 (stereo not given),Percent Effect,"30.3 µM, […]",-162.3%
CN(CCO)C[C@@H]1CN(C2CCN(c3ccccc3Cl)CC2)C[C@@H]1CO,Percent Effect,"30 µM, 30.03 µM",13.3%
CC1CN(CC2CCCC2)CCN1c1ccc2nncn2n1 (stereo not given),Percent Effect,"30 µM, 30.03 µM",98.48%
CC1CN(Cc2cccc(C#N)c2)CCN1c1ccc2nncn2n1 (stereo not given),Percent Effect,"30 µM, 30.03 µM",-20.22%
CC1CN(CC(=O)NC2CCCC2)CCN1c1ccc2nncn2n1 (stereo not given),Percent Effect,"30 µM, 30.03 µM",-13.42%
CC1CN(Cc2cccnc2)CCN1c1ccc2nncn2n1 (stereo not given),Percent Effect,"30.3 µM, […]",7.126%
same,Percent Effect,"10 mM, 10 mM as filed; unlikely as a test dose",-16.61%
COc1cccc(CN2CCN(c3ccc4nncn4n3)C(C)C2)c1 (stereo not given),Percent Effect,"30 µM, 30.03 µM",97.2%
CC1CN(CC2CCCCC2)CCN1c1ccc2nncn2n1 (stereo not given),Percent Effect,"30 µM, 30.03 µM",-45.41%
CC(C)(C)c1nc(CNC(=O)N2CCc3ccccc3C2CO)no1 (stereo not given),Percent Effect,"30.3 µM, […]",6.013%
Cc1cc(C(=O)N2CCOC(c3nc(C(C)C)n[nH]3)C2)c(C)s1 (stereo not given),Percent Effect,"30.3 µM, […]",17.14%
CC(C)(CO)Nc1cc(-c2cn[nH]c2)ncn1.Cl,Percent Effect,"30.3 µM, […]",-11.12%
Cc1cc(-c2cnc(N3CCCC(C)C3)nc2C(C)C)on1 (stereo not given),Percent Effect,"30.3 µM, […]",-16.22%
Cc1cc(-c2cnc(N3CCCC(C)C3)nc2-c2cccnc2C)on1.Cl (stereo not given),Percent Effect,"30.3 µM, […]",58.57%
Cc1cc(-c2cnc(N3CCCCCC3)nc2-c2cccnc2C)on1,Percent Effect,"30.3 µM, […]",55.42%
Cc1cc(-c2cnc(N3CCC(O)CC3)nc2-c2cccnc2C)on1,Percent Effect,"30.3 µM, […]",-31.41%
Cc1cc(-c2cnc(N3CCNC(=O)C3)nc2-c2cccnc2C)on1,Percent Effect,"30 µM, 30.03 µM",16.74%
Cc1cc(-c2cnc(N3CCOCC3)nc2-c2cccnc2C)on1,Percent Effect,"30.3 µM, […]",-10.3%
Cc1ccc(-c2ccnc(NC(c3ncccc3C)C3CC3)n2)c(C)n1 (stereo not given),Percent Effect,"30 µM, 30.03 µM",-69.26%
CC(=O)N1CCO[C@@H]2CN(Cc3ccccc3F)C[C@@H]2C1.O=C(O)C(F)(F)F,Percent Effect,"30.3 µM, […]",-73.74%
O=C1OCCN1CC(=O)N1C[C@H]2CC[C@@H]1CN(Cc1cscn1)C2,Percent Effect,"30 µM, 30.03 µM",-38.65%
CNc1ccc(C(=O)N(C)Cc2ccc3ccccc3n2)cn1,Percent Effect,"30.3 µM, […]",5.672%
COc1ncccc1C(=O)N1CCC2(CC1)CC(OC)CO2.O=C(O)C(F)(F)F (stereo not given),Percent Effect,"30.3 µM, […]",-51.01%
COc1ncccc1C(=O)N1CC[C@]2(C[C@@H](Oc3cccnc3)CO2)C1.O=C(O)C(F)(F)F.O=C(O)C(F)(F)F,Percent Effect,"30 µM, 30.03 µM",55.04%
Cn1ccnc1C(=O)N1CCC2(CC1)CC(Oc1cccnc1)CO2.O=C(O)C(F)(F)F (stereo not given),Percent Effect,"30 µM, 30.03 µM",24.28%
Cn1ccc(C(=O)NC2CCC23CCN(CC2CCOCC2)CC3)c1.O=C(O)C(F)(F)F (stereo not given),Percent Effect,"30 µM, 30.03 µM",-17.43%
COCCN1CCCn2c(nc(CNS(C)(=O)=O)cc2=O)C1.O=C(O)C(F)(F)F,Percent Effect,"30.3 µM, […]",5.593%
CC(=O)N1N=C(c2ccccc2)OC1C(=O)NCCc1ccc(Cl)cc1 (stereo not given),Percent Effect,"30.3 µM, […]",-41.87%
same,Percent Effect,"10 mM, 10 mM as filed; unlikely as a test dose",-29.49%
CC(=O)N1N=C(c2ccccc2)OC1C(=O)NCCc1ccc(O)cc1 (stereo not given),Percent Effect,"30.3 µM, […]",-23.74%
same,Percent Effect,"10 mM, 10 mM as filed; unlikely as a test dose",-98.13%
CC(=O)N1N=C(c2ccccc2)OC1C(=O)NCCc1ccc(C)cc1 (stereo not given),Percent Effect,"30.3 µM, […]",99.94%
same,Percent Effect,"10 mM, 10 mM as filed; unlikely as a test dose",-45.21%
O=C(Cc1cccc(F)c1)N1CCn2cc(Cn3cccn3)nc2C1.O=C(O)C(F)(F)F,Percent Effect,"30.3 µM, […]",-215.4%
CC(C)c1n[nH]c(C2CN(C(=O)c3ccnc(C4CC4)n3)CCO2)n1 (stereo not given),Percent Effect,10 µM,-44.45%
Cc1nc2c(cc1C(=O)O)CCN(Cc1ccsc1)CC2.O=C(O)C(F)(F)F.O=C(O)C(F)(F)F,Percent Effect,"30.3 µM, […]",-6.304%
Cc1ncc(CN2CCOC(c3ccc(-c4ccccc4F)cn3)C2)s1 (stereo not given),Percent Effect,"30.3 µM, […]",93.67%
Cc1ncc(CN2CCOC(c3ccc(-c4cc[nH]n4)cn3)C2)s1 (stereo not given),Percent Effect,"30.3 µM, […]",-10.46%
Cc1ncc(CN2CCOC(c3ccc(-c4cnn(C)c4)cn3)C2)s1 (stereo not given),Percent Effect,"30.3 µM, […]",-5.677%
O=C(NC[C@]12COC[C@H]1CN(Cc1nccs1)C2)c1ccsc1.O=C(O)C(F)(F)F,Percent Effect,"30 µM, 30.03 µM",-41.51%
CN(C)CCN1CCN(Cc2cccc(C#N)c2)Cc2cccnc21.O=C(O)C(F)(F)F.O=C(O)C(F)(F)F.O=C(O)C(F)(F)F,Percent Effect,"30.3 µM, […]",-65.33%
CN1C(=O)[C@H]2CC[C@@H]1CN(S(=O)(=O)c1ccc(Cl)cc1Cl)C2,Percent Effect,"30 µM, 30.03 µM",13.71%
CC(C)c1nc(CN2CCCC2c2cnn(C)c2)cs1 (stereo not given),Percent Effect,10 µM,-7.544%
Cn1cc(C2CCCN2Cc2csc(-c3ccccc3)n2)cn1 (stereo not given),Percent Effect,10 µM,-15.89%
Cn1cc(C2CCCN2Cc2csc(C(C)(C)C)n2)cn1 (stereo not given),Percent Effect,"30 µM, 30.03 µM",87.76%
COCCn1c(=O)n(C)c(=O)c2ccc(C3CCN(C(C)=O)CC3)nc21,Percent Effect,"30.3 µM, […]",24.28%
Cl.OC[C@H]1CC[C@]2(CC1)CN(Cc1ccsc1)Cc1ccccc1O2,Percent Effect,"30.3 µM, […]",39.16%
CC(C)c1nccc(CN2CCCC(O)(CN3CCCC3)C2)n1 (stereo not given),Percent Effect,"30 µM, 30.03 µM",17.13%
CC(C)c1nccc(CN2CCCC(O)(CN(C)C)C2)n1 (stereo not given),Percent Effect,"30 µM, 30.03 µM",-2.317%
CC(C)c1nccc(CN2CCC(O)(CN3CCCCC3)C2)n1 (stereo not given),Percent Effect,"30 µM, 30.03 µM",67.93%
CCCSc1ncc(CN(C)CCN2CCCCC2)cn1.O=C(O)CC(O)(CC(=O)O)C(=O)O,Percent Effect,"30.3 µM, […]",2.471%
Cc1cccc(Nc2cc(C3CCCN(CC(N)=O)C3)ccn2)n1.O=CO.O=CO (stereo not given),Percent Effect,"30.3 µM, […]",-0.9423%
CCOc1ccccc1N1CCN(CC2(O)CCCNC2)CC1 (stereo not given),Percent Effect,"30 µM, 30.03 µM",-24.1%
Cc1ccc(C)c(N2CCN(CC3(O)CCNC3)CC2)c1 (stereo not given),Percent Effect,"30 µM, 30.03 µM",106.8%
Cc1ccccc1N1CCCN(CC2(O)CCCNC2)CC1 (stereo not given),Percent Effect,"30 µM, 30.03 µM",24.63%
Cn1cccc1C(=O)N1CCC2(CC1)CN(c1ccsc1)C(=O)CO2,Percent Effect,"30.3 µM, […]",-133.6%
COc1ccc(CN2CCO[C@H]3[C@H](OCCN4CCCC4)CC[C@@H]32)cc1.O=C(O)C(F)(F)F.O=C(O)C(F)(F)F,Percent Effect,"30.3 µM, […]",-2.76%
COc1ccccc1CN1CCc2c(nc(-c3ccccn3)[nH]c2=O)C1,Percent Effect,"30.3 µM, […]",100.6%
CCn1ncc(CN2CCc3c(nc(-c4cccnc4)[nH]c3=O)C2)c1C,Percent Effect,"30 µM, 30.03 µM",24.52%
Cc1nn(C)cc1CN1CCc2c(nc(-c3ccccn3)[nH]c2=O)C1,Percent Effect,"30.3 µM, […]",3.808%
COc1ccc(CN2CCc3c(nc(-c4ccccn4)[nH]c3=O)C2)cc1,Percent Effect,"30.3 µM, […]",100.8%
Cn1cccc1CN1CCc2c(nc(-c3ccccn3)[nH]c2=O)C1,Percent Effect,"30.3 µM, […]",100.6%
O=c1[nH]c(-c2ccccn2)nc2c1CCN(S(=O)(=O)N1CCCC1)C2,Percent Effect,"30.3 µM, […]",16.13%
O=c1[nH]c(-c2ccccn2)nc2c1CCN(Cc1cccc(O)c1)C2,Percent Effect,"30.3 µM, […]",-1.061%
Cn1cc(CN2CCc3c(nc(-c4ccccn4)[nH]c3=O)C2)cn1,Percent Effect,"30 µM, 30.03 µM",19.69%
Cc1ncc(CN2CCc3c(nc(-c4ccccn4)[nH]c3=O)C2)n1C,Percent Effect,"30.3 µM, […]",9.769%
CCN(CC)CC1CN(CCc2ccccc2)Cc2nccn2C1.O=C(O)C(F)(F)F.O=C(O)C(F)(F)F (stereo not given),Percent Effect,"30 µM, 30.03 µM",-28.98%
CC(C)c1nn(C)c(N(C)C)c1CNCCC(=O)NC1CCCCC1,Percent Effect,"30.3 µM, […]",-9.322%
Cc1cccc(CN2C(=O)CCC23CCN(Cc2cccn2C)CC3)n1.O=C(O)C(F)(F)F.O=C(O)C(F)(F)F,Percent Effect,"30.3 µM, […]",-13.68%
Cl.O=C(CCC1CCCC1)NCCn1nc(C2CCNC2)c2cccnc21 (stereo not given),Percent Effect,"30 µM, 30.03 µM",11.21%

# From ChEMBL document CHEMBL3988442, “University of Dundee, Small-Polar-MMV Screening Library” (2021)
